{"source": "PubChem BioAssay AID1558", "about": "(National Center for Advancing Translational Sciences (NCATS), 2009)", "note": "Where “and” joins values, the source holds several entries; their conditions need not be identical. Identical values can stand only once. Inconclusive results are not listed. A number with no mark means an inactive call. Calls of active or inactive are those of the source. The call rests on the fitted dose curve; in most records, active means well fitted inhibition curve with a large enough effect; inconclusive means small, poorly fitted or top-dose-only effect; inactive means flat fitted curve, though single readings scatter.", "data": [{"molecular_target": "Microtubule-associated protein tau (Homo sapiens) (UniProt P10636)", "sequence (P10636 561-689 P618L limits assumed)": "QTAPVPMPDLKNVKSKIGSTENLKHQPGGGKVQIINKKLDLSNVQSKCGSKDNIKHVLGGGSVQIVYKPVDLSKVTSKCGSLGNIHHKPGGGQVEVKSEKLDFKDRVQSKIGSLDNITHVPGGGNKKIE", "assay": "Confirmation Concentration-Response Assay for Inhibitors of Tau Fibril Formation, Thioflavin T Binding", "settings": "recombinant tau K18 P301L heparin fibrillization, ThT fluorescence; series mostly up to 100 µM; activity change, negative = inhibition: at the top concentration", "method_in_brief": "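Heparin (20 uM final) induced fibrillization of human tau K18 P301L (15 uM unlabeled plus 0.24 uM Alexa 594-labeled, final) in 100 mM sodium acetate pH 7 with compound, 6 hr at 37 C. ThT (30 uM final) added, read after 1 hr (ex 450, em 510 nm).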", "values": [{"molecule": "O=C(Nc1nc2ccc(S(=O)(=O)N3CCCC3)cc2s1)c1ccc(F)cc1", "activity change, negative = inhibition": "12.3%"}, {"molecule": "CN(c1ccccc1)S(=O)(=O)c1nnc(NC(=O)COc2ccccc2)s1", "activity change, negative = inhibition": "-16.4%"}, {"molecule": "Nc1scc2c(C(=O)NCc3ccccc3)nn(-c3ccccc3)c(=O)c12", "Potency": "7.08 µM (active)"}, {"molecule": "Cc1cccc(NC(=O)c2c(NC(=O)c3ccccc3)sc3c2CCCC3)c1", "Potency": "7.94 µM (active)"}, {"molecule": "COc1ccc(NC(=O)C2CCN(S(=O)(=O)c3c(C)noc3/C=C/c3cccs3)CC2)cc1Cl", "activity change, negative = inhibition": "-9.5%"}, {"molecule": "COC(=O)CSc1nc2ccc(NC(=O)CSc3nnnn3Cc3ccccc3)cc2s1", "activity change, negative = inhibition": "-10.2%"}, {"molecule": "NC(=O)c1nn(-c2ccccc2)c(=O)c2c(N)scc12", "Potency": "4.47 µM (active)"}, {"molecule": "N#Cc1cccc(NC(=O)c2ccc3c(c2)N(Cc2cccc(Cl)c2)C(=O)c2ccccc2S3(=O)=O)c1", "activity change, negative = inhibition": "-3.7%"}, {"molecule": "COc1ccc(-n2nc(C(=O)O)c3csc(N)c3c2=O)cc1", "Potency": "1 µM (active)"}, {"molecule": "Nc1scc2c(C(=O)N3CCOCC3)nn(-c3ccccc3)c(=O)c12", "Potency": "11.2 µM (active)"}, {"molecule": "COC(=O)c1c(NC(=O)C(C)(C)C)sc2c1C(C(=O)OC)CC2", "note": "(configuration not stated)", "activity change, negative = inhibition": "-17.1%"}, {"molecule": "CC(=O)Nc1nc(C)c(-c2csc(Nc3ccc(O)cc3)n2)s1", "Potency": "15.8 µM (active)"}, {"molecule": "CCOC(=O)c1c(N)sc2c1CN(C)CC2", "activity change, negative = inhibition": "-12.4% [at 57.1 µM]"}, {"molecule": "O=C(O)CC1S/C(=N/N=C/c2ccc(-c3ccc(Cl)cc3[N+](=O)[O-])o2)NC1=O", "note": "(configuration not stated)", "Potency": "1.58 µM (active)"}, {"molecule": "COC(=O)c1c(N)sc2c1C(C(=O)OC)CC2", "note": "(configuration not stated)", "activity change, negative = inhibition": "-8.58% [at 57.1 µM]"}, {"molecule": "CCOC(=O)c1ccc(S(=O)(=O)Nc2nc3cc(S(=O)(=O)NC4=NCCCCC4)ccc3s2)cc1", "Potency": "10 µM (active)"}, {"molecule": "COc1ccc(NC(=O)c2c(NC(=O)Cc3ccccc3)sc3c2CCCC3)cc1", "activity change, negative = inhibition": "-0.544% [at 57.1 µM]"}, {"molecule": "O=C(NCc1cccnc1)C1CCN(S(=O)(=O)c2cccs2)CC1", "activity change, negative = inhibition": "-16.8%"}, {"molecule": "O=C(Cc1ccccc1)Nc1sc2c(c1C(=O)Nc1cccc(Cl)c1)CCCC2", "activity change, negative = inhibition": "-11.2% [at 57.1 µM]"}, {"molecule": "COc1ccc2c(c1)c(CC(=O)Nc1ccc(C(C)=O)cc1)c(C)n2C(=O)c1ccc(Cl)cc1", "activity change, negative = inhibition": "-18.6%"}, {"molecule": "Nc1scc2c(CO)nn(-c3ccccc3)c(=O)c12", "Potency": "3.98 µM (active)"}, {"molecule": "COc1ccc(S(=O)(=O)Nc2cc(Sc3ncn[nH]3)c(O)c3ccccc23)cc1", "Potency": "2.82 µM (active)"}, {"molecule": "CN(C(=S)Nc1cccnc1)c1ccc(O)cc1", "Potency": "10 µM (active)"}, {"molecule": "Nc1scc2c(C(=O)O)nn(-c3ccccc3)c(=O)c12", "Potency": "6.31 µM (active)"}, {"molecule": "COc1ccc2c(c1)c(CC(=O)N1CCOCC1)c(C)n2C(=O)c1ccc(Cl)cc1", "activity change, negative = inhibition": "-12.2%"}, {"molecule": "CCOC(=O)c1nn(-c2ccc(OC)cc2)c(=O)c2c(NC(=O)Cc3ccccc3)scc12", "activity change, negative = inhibition": "-28.9% [at 57.1 µM]"}, {"molecule": "CCOC(=O)c1nn(-c2ccccc2)c(=O)c2c(N)scc12", "Potency": "3.98 µM (active) and 7.94 µM (active)"}]}]}
